Columns and labels:
Conditions in all cases: concentration: 1 μM, replicates: in singlicate; n = 1
DLK = tested on: T1, DLK
T1 construct: gene MAP3K12

DMPK2 = tested on: T2, DMPK2
T2 construct: gene CDC42BPG

DMPK = tested on: DMPK
DRAK1 = tested on: T3, DRAK1
T3 construct: gene STK17A

DRAK2 = tested on: T4, DRAK2
T4 construct: gene STK17B

DYRK1A = tested on: DYRK1A
DYRK1B = tested on: DYRK1B
DYRK2 = tested on: DYRK2
EGFR = tested on: EGFR
EIF2AK1 = tested on: EIF2AK1
EPHA1 = tested on: EPHA1
EPHA2 = tested on: EPHA2
EPHA3 = tested on: EPHA3
EPHA4 = tested on: EPHA4
EPHA5 = tested on: EPHA5
EPHA6 = tested on: EPHA6
EPHA7 = tested on: EPHA7
EPHA8 = tested on: EPHA8
EPHB1 = tested on: EPHB1
EPHB2 = tested on: EPHB2
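Also: KINOMEscan kinase panel screen.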

Structure (SMILES) | %Inh (DLK) [%] | %Inh (DMPK2) [%] | %Inh (DMPK) [%] | %Inh (DRAK1) [%] | %Inh (DRAK2) [%] | %Inh (DYRK1A) [%] | %Inh (DYRK1B) [%] | %Inh (DYRK2) [%] | %Inh (EGFR) [%] | %Inh (EIF2AK1) [%] | %Inh (EPHA1) [%] | %Inh (EPHA2) [%] | %Inh (EPHA3) [%] | %Inh (EPHA4) [%] | %Inh (EPHA5) [%] | %Inh (EPHA6) [%] | %Inh (EPHA7) [%] | %Inh (EPHA8) [%] | %Inh (EPHB1) [%] | %Inh (EPHB2) [%]
Cc1c(Cn2c(C)nn3c(=O)cc(N4CCO[C@H](C)C4)nc23)cccc1C(F)(F)F [GSK2373690] | 0 | 5 | 23 | 1 | 1 | 19 | 20 | 17 | 10 | 0 | 4 | 26 | 0 | 3 | 1 | 0 | 22 | 29 | 8 | 0
CC(C)(C)c1ccc(C(=O)Nc2cn3cc(-c4ccccc4)ccc3n2)cc1 | 0 | 0 | 0 | 0 | 0 | 0 | 0 | 37 | 5 | 0 | 0 | 0 | 6 | 6 | 0 | 0 | 0 | 0 | 11 | 0
CCc1ccc(-c2ccc3c(c2)-c2nn(C)cc2S(=O)(=O)N3C)cc1 | 0 | 0 | 0 | 0 | 0 | 0 | 0 | 0 | 0 | 0 | 4 | 25 | 0 | 0 | 0 | 0 | 0 | 0 | 0 | 0
Nc1n[nH]c2nnc(-c3ccccc3)c(-c3ccccc3)c12 [GW554060] | 25 | 0 | 0 | 0 | 0 | 23 | 0 | 20 | 36 | 0 | 15 | 6 | 0 | 12 | 0 | 28 | 0 | 10 | 9 | 0
Cc1cccc(-c2cc(-c3c[nH]nc3-c3ccccn3)ccn2)c1 [GW679395] | 13 | 1 | 0 | 0 | 0 | 24 | 0 | 0 | 31 | 0 | 38 | 7 | 0 | 22 | 0 | 13 | 0 | 13 | 33 | 17
Cl.NS(=O)(=O)c1cccc(Nc2cc(-c3ccc(F)cc3)n[nH]2)c1 [GW824645] | 0 | 0 | 1 | 0 | 0 | 0 | 0 | 24 | 0 | 0 | 0 | 0 | 0 | 0 | 0 | 0 | 0 | 21 | 0 | 0
CN(C)c1cc(-c2ccc3c(N)n[nH]c3c2)nc(N)n1 [GSK2219329] | 7 | 5 | 0 | 36 | 0 | 9 | 5 | 67 | 43 | 0 | 15 | 0 | 4 | 8 | 0 | 0 | 0 | 3 | 14 | 0
CCC(=O)c1c(-c2ccccc2)c2cc(Cl)ccc2c(=O)n1Cc1cc(S(C)(=O)=O)n(CC(N)=O)n1 | 0 | 0 | 0 | 0 | 0 | 0 | 0 | 0 | 0 | 0 | 0 | 15 | 0 | 0 | 0 | 0 | 0 | 0 | 0 | 0
COc1cc(Nc2nccc(N3CCC(NC(=O)C4COc5ccccc5O4)C3)n2)cc(OC)c1OC (stereo not drawn) [GSK1379761] | 60 | 0 | 0 | 0 | 0 | 0 | 5 | 19 | 43 | 0 | 1 | 17 | 1 | 2 | 0 | 0 | 0 | 5 | 6 | 8
Cc1nnc(-c2ccc(C)c(-c3ccc(C(=O)O)cc3)c2)o1 [GW608005] | 21 | 0 | 0 | 0 | 1 | 20 | 0 | 8 | 22 | 0 | 0 | 0 | 0 | 18 | 0 | 9 | 0 | 0 | 8 | 0
CCn1c(-c2nonc2N)nc2ccccc21 [SB-693162/GW549034] | 0 | 0 | 0 | 9 | 0 | 49 | 16 | 37 | 0 | 48 | 0 | 0 | 10 | 0 | 0 | 0 | 0 | 0 | 0 | 0
CCC(=O)c1c(-c2ccccc2)c2cc(Cl)ccc2c(=O)n1Cc1ccc(C(=O)O)cc1 | 0 | 0 | 0 | 0 | 2 | 0 | 39 | 15 | 0 | 0 | 0 | 0 | 7 | 7 | 0 | 6 | 0 | 4 | 9 | 0
O=C(Nc1ccc2c(c1)OCO2)NC1CCN(c2ccnc(NCc3ccc(F)cc3)n2)CC1 [GSK1379859] | 22 | 16 | 0 | 6 | 0 | 7 | 14 | 5 | 44 | 10 | 8 | 0 | 0 | 13 | 0 | 8 | 1 | 0 | 0 | 37
COc1cc2nccc(Nc3ccc(OCc4ccc(NC(C)=O)cc4)cc3)c2cc1OC.Cl [GW440135] | 27 | 0 | 0 | 7 | 0 | 15 | 1 | 4 | 18 | 17 | 19 | 16 | 0 | 13 | 0 | 16 | 5 | 5 | 6 | 0
CCS(=O)(=O)c1ccc(OC)c(Nc2ncc(-c3ccc(F)cc3)o2)c1.Cl [GW591947] | 25 | 13 | 6 | 10 | 0 | 12 | 0 | 17 | 4 | 5 | 0 | 0 | 0 | 0 | 0 | 0 | 0 | 1 | 11 | 64
O=C(Nc1n[nH]c2nc(-c3ccccc3)c(Cl)cc12)C1CC1 [SB-734909] | 22 | 11 | 0 | 0 | 0 | 10 | 3 | 8 | 14 | 18 | 19 | 24 | 17 | 8 | 0 | 13 | 17 | 21 | 0 | 0
COc1cc(Nc2ccnc3ccc(C(F)(F)F)cc23)cc(OC)c1OC [GW577382] | 32 | 4 | 0 | 0 | 0 | 4 | 16 | 0 | 27 | 2 | 61 | 35 | 27 | 14 | 2 | 0 | 10 | 75 | 10 | 26
COC(=O)c1c(-c2ccccc2)c2cc(Br)ccc2c(=O)n1Cc1ccc(NC(=O)CCC(=O)O)cc1 | 0 | 0 | 0 | 0 | 0 | 9 | 48 | 8 | 0 | 12 | 24 | 0 | 4 | 12 | 7 | 31 | 5 | 12 | 5 | 7
CN1C(=O)C(Nc2cc(Cl)c(O)c(Cl)c2)=C(c2ccc(Cl)cc2)C1=O [SB-404321] | 33 | 0 | 0 | 0 | 0 | 0 | 50 | 0 | 52 | 0 | 0 | 0 | 4 | 0 | 8 | 0 | 0 | 0 | 0 | 15
Cc1ccccc1COc1cc(-n2cnc3cc(Cl)ccc32)sc1C(N)=O [GW813349] | 0 | 2 | 0 | 0 | 1 | 15 | 34 | 19 | 2 | 6 | 9 | 6 | 0 | 0 | 0 | 0 | 0 | 0 | 14 | 19
O=C(NCCNc1ccnc(Nc2ccc(F)cc2)n1)Nc1ccc2c(c1)OCO2 [GSK1379882] | 5 | 11 | 0 | 10 | 0 | 7 | 0 | 23 | 0 | 0 | 15 | 0 | 0 | 0 | 0 | 0 | 0 | 0 | 18 | 0
